Experimental data reported in PubChem BioAssay (NCI).
The panel holds about 79,000 compounds, 15% with a hit somewhere; the sample as a whole holds those more often. Calls of active or inactive are those of the source. Cut-off read from the data, not from the text of the source: active = growth inhibition above about 70%; inactive = the rest.

Assays:
[1] = NCI Yeast Anticancer Drug Screen. Data for the rad52 strain (AID 147);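 note: 0% = growth of vehicle-treated control cultures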; conditions: S. cerevisiae rad52 mutant growth inhibition, stronger effect = higher value
How it was run: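 Measured: yeast growth inhibition. System: strain with a defined DNA damage repair alteration. Reference: vehicle-treated control cultures.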

[2] = NCI Yeast Anticancer Drug Screen. Data for the wt1 strain (AID 149);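 note: 0% = growth of vehicle-treated wt1 cultures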; conditions: S. cerevisiae wt1 strain (SPY 50644) growth inhibition, stronger effect = higher value
How it was run: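 Each compound is tested on wt1 yeast and the loss of growth versus vehicle gives the inhibition value.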

[3] = NCI Yeast Anticancer Drug Screen. Data for the rad50EPP+ strain (AID 151);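 note: 0% = growth of vehicle-treated control cultures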; conditions: S. cerevisiae rad50 mutant strain, stronger effect = higher value
How it was run: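 One strain with a rad50 alteration (rad50EPP+) was compound-treated, its growth then compared to that of vehicle controls.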

[4] = NCI Yeast Anticancer Drug Screen. Data for the mgt1 strain (AID 153); conditions: S. cerevisiae mgt1 mutant growth inhibition, stronger effect = higher value
How it was run: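 After exposure of the mgt1 yeast mutant to compound, growth was measured and reported as inhibition compared with vehicle controls.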

[5] = NCI Yeast Anticancer Drug Screen. Data for the rad50 strain (AID 155);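 note: 0% = growth of vehicle-only cultures of the same strain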; conditions: S. cerevisiae rad50 strain growth inhibition, stronger effect = higher value
How it was run: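 Vehicle-treated cultures provide the reference for the growth inhibition reported for compound-exposed, repair-deficient yeast.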

[6] = NCI Yeast Anticancer Drug Screen. Data for the mec2-1 strain (AID 157); conditions: S. cerevisiae mec2-1 strain, stronger effect = higher value
How it was run: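 Test agents were screened against the mec2-1 yeast strain, with defined DNA repair or cell cycle alteration. Growth was scored as inhibition against vehicle-only controls.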

[7] = NCI Yeast Anticancer Drug Screen. Data for the rad14 strain (AID 159);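 note: 0% = growth of vehicle-treated control cultures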; conditions: S. cerevisiae rad14 strain growth inhibition, stronger effect = higher value
How it was run: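 Inhibition of growth is reported for a repair-deficient yeast mutant following compound treatment, calculated relative to cultures that received vehicle.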

[8] = NCI Yeast Anticancer Drug Screen. Data for the sgs1 mgt1 strain (AID 161);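 note: 0% = growth of cultures given vehicle only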; conditions: S. cerevisiae sgs1 mgt1 strain, stronger effect = higher value
How it was run: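 Mutant yeast exposed to compound; growth scored against vehicle-only wells.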

[9] = NCI Yeast Anticancer Drug Screen. Data for the CLN2oe strain (AID 163);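 note: 0% = growth of vehicle-only control cultures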; conditions: S. cerevisiae CLN2oe strain, stronger effect = higher value
How it was run: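 Here, growth inhibition in a cell-cycle-altered yeast strain after compound exposure was quantified against vehicle control growth.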

[10] = NCI Yeast Anticancer Drug Screen. Data for the cln2 rad14 strain (AID 165);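 note: 0% = growth equal to vehicle treated cultures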; conditions: S. cerevisiae cln2 rad14 strain, stronger effect = higher value
How it was run: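 Growth of compound-exposed yeast (cln2 rad14 genotype) measured and expressed as inhibition relative to vehicle.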

[11] = NCI Yeast Anticancer Drug Screen. Data for the bub3 strain (AID 167); conditions: S. cerevisiae bub3 mutant strain, stronger effect = higher value
How it was run: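 Mutant yeast screening strain plus compound; vehicle-treated cultures serve as the 0% inhibition reference.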

[12] = NCI Yeast Anticancer Drug Screen. Data for the wt2 strain (AID 169); conditions: S. cerevisiae wt2 strain growth inhibition, stronger effect = higher value
How it was run: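 Genetically defined yeast strains from a DNA-repair/cell-cycle panel were used. Compound-exposed yeast growth was measured, and the inhibition was calculated relative to vehicle treatment.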

[13] = NCI Yeast Anticancer Drug Screen. Data for the sgs1 strain (AID 173);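 note: 0% = growth of vehicle-only control cultures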; conditions: S. cerevisiae sgs1 mutant, stronger effect = higher value
How it was run: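 Relative growth inhibition, referenced to vehicle, was determined in a yeast strain with a defined alteration affecting DNA damage repair or cell cycle control after compound exposure.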

[14] = NCI Yeast Anticancer Drug Screen. Data for the mlh1 rad18 strain (AID 175); conditions: S. cerevisiae mlh1 rad18 strain growth inhibition, stronger effect = higher value
How it was run: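 In this whole-cell yeast screen, a strain with altered DNA damage repair is challenged with compound, and its growth is measured against matched vehicle-treated controls.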

[15] = NCI Yeast Anticancer Drug Screen. Data for the rad18 strain (AID 177); conditions: S. cerevisiae rad18 mutant growth inhibition, stronger effect = higher value
How it was run: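 Screen uses a yeast strain with a defined lesion in DNA damage repair; compound effect is read as loss of growth compared to untreated vehicle cultures.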

[16] = at 5.0 µM (retest, dose inferred, filed as 0.5)
[17] = at 50.0 µM (retest, dose inferred, filed as 5.0)

Measured: growth inhibition

N#Cc1c(N)[nH]c2ccc(Sc3ccccc3)cc12
inactive: [1]; at 1.2 µM 1% | [1]; at 3.7 µM 0% | [1]; at 11.0 µM 14% | [2]; at 1.2 µM 1% | [2]; at 3.7 µM 5% | [2]; at 11.0 µM 1% | [3]; at 1.2 µM 3% | [3]; at 3.7 µM 6% | [3]; at 11.0 µM 19% | [3]; at 33.0 µM 33% | [3]; at 100.0 µM 51% | [4]; at 1.2 µM -1% | [4]; at 3.7 µM -2% | [4]; at 11.0 µM 9% | [5]; at 1.2 µM 1% | [5]; at 3.7 µM 0% | [5]; [16] -3% | [5]; at 11.0 µM 23% | [5]; [17] 44% | [5]; at 50.0 µM 46.1% | [6]; at 1.2 µM -2% | [6]; at 3.7 µM 2% | [6]; [16] -22% | [6]; at 11.0 µM 6% | [6]; [17] -6% | [6]; at 50.0 µM 62.8% | [7]; at 1.2 µM 1% | [7]; at 3.7 µM 4% | [7]; at 11.0 µM 7% | [8]; [16] -3% | [8]; [17] 40% | [8]; at 50.0 µM 52.9% | [9]; at 1.2 µM -6% | [9]; at 3.7 µM -22% | [9]; at 11.0 µM 12% | [10]; [16] -3% | [10]; [17] 14% | [10]; at 50.0 µM -0.8% | [11]; at 1.2 µM -5% | [11]; at 3.7 µM -6% | [11]; [16] 12% | [11]; at 11.0 µM 6% | [11]; [17] 51% | [11]; at 50.0 µM 52.4% | [12]; at 1.2 µM 0% | [12]; at 3.7 µM 1% | [12]; at 11.0 µM 4% | [13]; at 1.2 µM -3% | [13]; at 3.7 µM 5% | [13]; at 11.0 µM 23% | [14]; [16] 19% | [15]; at 1.2 µM 12% | [15]; at 3.7 µM 37%
active: [1]; at 33.0 µM 94% | [1]; at 100.0 µM 81% | [2]; at 33.0 µM 82% | [2]; at 100.0 µM 93% | [4]; at 33.0 µM 96% | [4]; at 100.0 µM 97% | [5]; at 33.0 µM 93% | [5]; at 100.0 µM 96% | [6]; at 33.0 µM 93% | [6]; at 100.0 µM 97% | [7]; at 33.0 µM 95% | [7]; at 100.0 µM 97% | [9]; at 33.0 µM 95% | [9]; at 100.0 µM 96% | [11]; at 33.0 µM 93% | [11]; at 100.0 µM 96% | [12]; at 33.0 µM 92% | [12]; at 100.0 µM 96% | [13]; at 33.0 µM 95% | [13]; at 100.0 µM 97% | [14]; [17] 85% | [14]; at 50.0 µM 70.5% | [15]; at 11.0 µM 87% | [15]; at 33.0 µM 95% | [15]; at 100.0 µM 96%
